Most compounds without a hit are left out; they make up all but 11% or so of the library.
Pf growth 96h: P. falciparum growth inhibition at 96 hour, primary screen for plastid delayed-death inhibitors; actives 6.9% (n = 320,000); P. falciparum luciferase reporter growth, 96 h; Potency, µM (series often up to 28.7 µM), most hits filed as inhibitors
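Readout is luminescence from an integrated firefly luciferase in P. falciparum. Red cells, 2% hematocrit and 0.05% parasitemia final, were cultured with compound through two parasite generations (96 hours) at 37 C, 5% CO2.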
NS1 inh: influenza NS1 inhibition; Potency, µM (top dose mostly 46.1 µM); actives 0.4% (n = 270,000); AID 2326; calls by dose curve; further: actives are rising curves; nearly all actives have a fitted effect of over 50% in size
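Recovery from NS1-induced slow growth read by OD600 in budding yeast switched to galactose assay medium (pH 6.0, -URA) at 1:100 dilution. Compound 23 nl per well; the matching strain lacking NS1 serves as control.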
VACV mCherry inh: vaccinia inhibition (mCherry reporter); Vaccinia virus mCherry reporter infection, fluorescence; actives 0.63% (n = 310,000); Potency, µM (titrated, usually from 36.5 µM), most hits filed as inhibitors; calls by dose curve; tested in A549 cells; further: nearly all actives have a fitted effect of over 35% in size
VACV Venus inh: inhibitors of vaccinia virus (Venus reporter); Vaccinia virus Venus reporter expression, fluorescence; actives 0.46% (n = 330,000); Potency, µM (doses to about 36.5 µM), usual class: inhibitors; AID 720580; calls by dose curve; tested in A549 cells; further: nearly all actives have a fitted effect of over 30% in size
HCV inh: blocks hepatitis C virus; AID 651820; Potency, µM (top dose mostly 41.8 µM), most hits filed as inhibitors; actives 3.4% (n = 340,000); Huh7.5.1 HCVcc-Cre infection, luciferase reporter, 44 h
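A cell-based infection assay in which seeded cells (1,000 per well) receive test compound after 4 h, are inoculated with HCVcc-Cre at approximately 0.5 moi, and are incubated 44 h before luminescence detection.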
Pf growth 48h: inhibits P. falciparum growth in the first generation, 48 h; P. falciparum luciferase growth in erythrocytes, 48 h; Potency, µM (titrated, usually from 28.7 µM), usual class: inhibitors; AID 504832; actives 5.9% (n = 310,000)
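In quantitative HTS format, infected erythrocytes bearing luciferase-reporter parasites were treated for a single generation at 37 C. Luminescence after adding detection reagent served as the growth measure.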
Each line names hits and unclear results; the compound was inactive in the other large screens. Unless noted, the call rests on the fitted dose curve; in most records, active means well fitted inhibition curve with a large enough effect; inconclusive means small, poorly fitted or top-dose-only effect, or another doubt; inactive means no such curve, though single readings can be large or run the other way.

Cn1nnnc1SCCCNCc1cccc(OCc2ccccc2Cl)c1	none (no result: Pf growth 96h, NS1 inh, HCV inh, Pf growth 48h)
C/C(CC1CC(C)(C)OC1=O)=N\NC(N)=S (configuration not stated)	none
CC(C)CNC(=O)c1c(N)n(/N=C/c2ccccn2)c2nc3ccccc3nc12	Pf growth 48h inconclusive
CC1CCCC(NC(=O)c2ccc3c(c2)N(Cc2ccccc2)C(=O)CS3=O)C1C (configuration not stated)	Pf growth 96h 10.4µM, Pf growth 48h 16.5µM
CCN(CC)S(=O)(=O)c1ccc(N2CCOCC2)c(NC(=O)C2CCCC2)c1	Pf growth 96h 11.7µM, HCV inh inconclusive, Pf growth 48h inconclusive
COc1ccc2c(=O)c3c(=O)n(CCc4ccccc4)c(C(C)C)nc3oc2c1	Pf growth 96h 5.2µM, Pf growth 48h 7.4µM
CCN1CCN(c2ccc(Cl)cc2NC(=O)c2ccc(-n3nc(C)cc3C)cc2)CC1	Pf growth 96h inconclusive, HCV inh inconclusive, Pf growth 48h 4.15µM (no result: NS1 inh, VACV mCherry inh, VACV Venus inh)
Cc1ccc(C(=O)NC(=S)Nc2ccccc2N2CCCC2)cc1[N+](=O)[O-]	HCV inh inconclusive
O=C1C(Oc2ccc(Cl)cc2)C(c2ccc3c(c2)OCO3)N1CC1CCCO1 (configuration not stated)	HCV inh inconclusive, Pf growth 48h inconclusive (no result: VACV mCherry inh, VACV Venus inh)
CCOC(=O)C1=C(CNCCOc2ccc(OC)cc2)NC(=O)NC1c1ccc2c(c1)OCO2 (configuration not stated)	Pf growth 96h inconclusive, HCV inh inconclusive, Pf growth 48h 11.7µM (no result: NS1 inh)
Cc1ccc(C)c2c3c([nH]c12)-c1nonc1CC3	HCV inh 10µM (no result: VACV mCherry inh, Pf growth 48h)
CCOC(=O)N1C2=NC(C(=O)OC)=C(C(=O)OC)[C@@H]3N(C)c4ccccc4[C@]23C[C@H]1C(=O)OC	none
C=CCn1c(SCC#N)nc2sc(CC)cc2c1=O	none (no result: NS1 inh)
COc1ccccc1C(=O)Nc1ccnn1C1CCN(Cc2cnn(C)c2C)CC1	Pf growth 96h 6.57µM
Cc1cc(NCc2ccc3c(c2)OCO3)n2nc(C)nc2n1	Pf growth 96h 0.37µM (no result: VACV mCherry inh, VACV Venus inh)
CC(Sc1ncnc2c1cnn2-c1ccccc1)C(=O)NCC1CCCO1 (configuration not stated)	Pf growth 96h inconclusive, HCV inh inconclusive (no result: VACV mCherry inh, VACV Venus inh)
CC(C)(C)c1cc(=O)n(-c2ccccc2)[nH]1	Pf growth 96h 10µM, Pf growth 48h inconclusive
N#Cc1ccc(/C=C\c2nccc3c2[nH]c2ccccc23)cc1	HCV inh inconclusive, Pf growth 48h 3.29µM (no result: NS1 inh)
COc1ccc(S(=O)(=O)Nc2ccc(N3CCOCC3)cc2)cc1[N+](=O)[O-]	none
Oc1ccccc1C1CCCCC1c1ccccc1 (configuration not stated)	Pf growth 96h inconclusive, VACV mCherry inh inconclusive, VACV Venus inh inconclusive, Pf growth 48h 7.4µM
C=CCc1ccccc1OCC(O)CN1CCN(c2ccc(C)cc2)CC1 (configuration not stated)	Pf growth 96h 9.3µM, HCV inh inconclusive, Pf growth 48h inconclusive
CCOC(=O)n1c(SCC(N)=O)nc2ccccc21	Pf growth 96h inconclusive
Cc1ccc(SCC(=O)Nc2nnc(-c3ccco3)o2)cc1	none (no result: NS1 inh)
Cc1cc(Nc2ccc(Br)c(C)c2)n2nc(C)nc2n1	Pf growth 96h 10µM, VACV mCherry inh inconclusive, Pf growth 48h 0.26µM
Cc1nc(SC(C)C(=O)NCC2CCCO2)c2cc(-c3ccccc3)sc2n1 (configuration not stated)	Pf growth 96h inconclusive, VACV mCherry inh 5µM, Pf growth 48h inconclusive (no result: NS1 inh)
O=C(CSc1nc2cccnc2n1Cc1ccccc1)NC1CCCCC1	Pf growth 96h inconclusive, Pf growth 48h 10µM
COc1ccc(F)cc1CSc1nnnn1-c1ccc(O)cc1	VACV mCherry inh inconclusive, HCV inh inconclusive
ClC(Br)=C(n1cnc2ccccc21)n1cnc2ccccc21	HCV inh inconclusive, Pf growth 48h 10.4µM
CCOC(=O)c1sc2nc(CC(=O)OC)nc(NCC(=O)OC)c2c1C	Pf growth 48h inconclusive
CCC(Sc1nc2c(c(=O)[nH]1)CCC2)C(=O)Nc1cccc(OC)c1 (configuration not stated)	NS1 inh inconclusive, Pf growth 48h inconclusive (no result: VACV mCherry inh, VACV Venus inh)
COc1ccc(NC(=S)NCCc2c[nH]c3ccc(OC)cc23)c(OC)c1	Pf growth 96h inconclusive, NS1 inh inconclusive, HCV inh inconclusive
Cc1ccc(C)c(S(=O)(=O)N2CCCOC2CNC(=O)C(=O)NC2CC2)c1 (configuration not stated)	none
FC(F)(F)c1cccc(-c2cncc(N3CCN(CCN4CCCC4)CC3)n2)c1	none (no result: Pf growth 96h, NS1 inh, HCV inh, Pf growth 48h)
CC1CCN(CCc2nc3cc(NC(=O)COc4ccc([N+](=O)[O-])cc4)ccc3n2C)CC1	Pf growth 96h inconclusive, VACV mCherry inh inconclusive, VACV Venus inh inconclusive, HCV inh inconclusive, Pf growth 48h 3.7µM
CC(=O)OC[C@@H]1CN(Cc2ccccc2)C[C@H](n2cnc3c(NCc4ccc(F)cc4)ncnc32)O1	VACV mCherry inh inconclusive (no result: Pf growth 96h, NS1 inh, HCV inh, Pf growth 48h)
CC(c1ccccc1F)n1cc(C(=O)NCc2ccncc2)nn1 (configuration not stated)	Pf growth 96h 0.52µM
O=C(Nc1ccc(N2CCOCC2)c(Cl)c1)c1ccc(Cl)cc1	HCV inh 10µM (no result: NS1 inh)
N#CCCn1nc(-c2ccccc2)cc1Nc1ccccc1NC(=O)C(F)(F)F	Pf growth 96h inconclusive
O=c1[nH]c2ccccc2cc1CN(Cc1cccnc1)S(=O)(=O)c1ccc([N+](=O)[O-])cc1	Pf growth 96h 4.65µM, Pf growth 48h inconclusive (no result: VACV mCherry inh, VACV Venus inh)
C=C(C)CN(CC)c1nc(N)c2c(N)nc3c(c2c1C#N)CC(=O)N3C12CC3CC(CC(C3)C1)C2	Pf growth 96h 0.93µM, VACV mCherry inh inconclusive, HCV inh 4µM (no result: Pf growth 48h)
CCCCCCc1c(C)nc(-n2[nH]c(C)c(CCO)c2=O)[nH]c1=O	Pf growth 96h 9.3µM, Pf growth 48h inconclusive
COc1ccc(C[C@H]2CN3C(=NC[C@@H]3C)N2CCNC(=O)CCC2CCCCC2)cc1	Pf growth 96h inconclusive, Pf growth 48h inconclusive
N#Cc1c(N(CCO)CCO)nc(N)c2c(N)nc3c(c12)CC(=O)N3CC1CCCO1 (configuration not stated)	none (no result: VACV mCherry inh, VACV Venus inh)
O=[N+]([O-])c1ccc(Oc2cccc3cccnc23)c([N+](=O)[O-])c1	Pf growth 96h 13.1µM, VACV mCherry inh inconclusive, Pf growth 48h 10.4µM
C(=N\NC(=Nc1ccccc1)c1ccccn1)/c1ccccn1	HCV inh inconclusive, Pf growth 48h inconclusive
Cc1c(-c2ccc(OCCN3CCOCC3)cc2)c(=O)oc2ccc3ccccc3c12	none (no result: Pf growth 96h, NS1 inh, HCV inh, Pf growth 48h)
Cc1ccccc1CN1CCC(n2nccc2NC(=O)c2ccc3c(c2)OCO3)CC1	Pf growth 96h 9.28µM (no result: VACV mCherry inh, VACV Venus inh)
CC(=O)Oc1cc2c(C(=O)NCCCN3CCOCC3)c(C)oc2c2ccccc12	NS1 inh inconclusive, HCV inh 11.2µM, Pf growth 48h inconclusive

High-throughput results from PubChem BioAssay.
